Results published in PubChem BioAssay (EPA / NIEHS).
Results filed as inconclusive are left out. Active and inactive are the calls of the source. How the source made its calls, unless noted: active means hit-call score of the fitted dose curve at least 0.9, where 1 is the maximum; inactive means score below 0.9.

Columns and labels:
[1] = tested on: Brachyury (BRA) Protein Expression, TBXT (gene 6862); assay: CCTE_Deisenroth_DEVTOX-GLR_Endo_BRA: CCTE's DevTox GLR-Endo Assay Evaluation of Brachyury (BRA) Protein Expression, Deisenroth Lab (AID 2284417)
Protocol: (§1) CCTE_Deisenroth_DEVTOX-GLR_Endo assay is a cell-based, multiplex-readout assay that uses RUES2-GLR, a human pluripotent cell line, with measurements taken at 48 hours after chemical dosing in a 384-well microplateCCTE_Deisenroth_DEVTOX-GLR_Endo_BRA is 1 of 4 assay components calculated from the CCTE_Deisenroth_DEVTOX-GLR_Endo assay and it measures the percentage of cells in an mesoderm state. Using a type of inducible fluorescent protein reporter, gain-of-signal activity can be used to understand changes in gene expression with fluorescent microscopy. The percentage of BRA+ cells are determined by calculating the number of BRA+ cells divided by the cell count. To generalize the intended target to other relatable targets, this assay component is annotated to the transcription factor intended target family, where the subfamily is T-box protein.Data from the assay component CCTE_Deisenroth_DEVTOX-GLR_Endo_BRA was analyzed as 1 assay endpoint. The endpoint is the percent BRA+ cell population minus the 0.2% DMSO control in the CCTE_Deisenroth_DEVTOX-GLR_Endo assay. Furthermore, this assay endpoint can be referred to as a secondary readout, because this assay has produced multiple assay endpoints where this one serves as a measure of mesoderm differentiation.
(§2) All assay protocols are aligned to the DevTox GLR-Endo assay workflow. […]

[2] = CCTE_Deisenroth_DEVTOX-GLR_Endo_CellCount: Viability Assessment in CCTE's DevTox GLR-Endo Assay, Deisenroth Lab (AID 2284420)
Protocol: CCTE_Deisenroth_DEVTOX-GLR_Endo assay is a cell-based, multiplex-readout assay that uses RUES2-GLR, a human pluripotent cell line, with measurements taken at 48 hours after chemical dosing in a 384-well microplateCCTE_Deisenroth_DEVTOX-GLR_Endo_CellCount is 1 of 4 assay components calculated from the CCTE_Deisenroth_DEVTOX-GLR_Endo assay and it measures cell count. Using fluorescent nuclear staining, loss-of-signal activity can be used to understand changes in cell viability with fluorescent microscopy. It is designed to make measurements of nuclei counts as a surrogate for cell number, as detected with optical fluorescence microscopy by Perkin Elmer Harmony nuclei detection algorithm. To generalize the intended target to other relatable targets, this assay component is annotated to the cell cycle intended target family, where the subfamily is cytotoxicity.Data from the assay component CCTE_Deisenroth_DEVTOX-GLR_Endo_CellCount was analyzed as 1 assay endpoint. The endpoint the percent change in cell count relative to the 0.2% DMSO control in the CCTE_Deisenroth_DEVTOX-GLR_Endo assay. Furthermore, this assay endpoint can be referred to as a primary readout, because this assay has produced multiple assay endpoints where this one serves as a measure of cytotoxicity.
as §2

[3] = tested on: SRY-box transcription factor 17 (SOX17) Protein Expression, Deisenroth Lab, SOX17 (gene 64321); assay: CCTE_Deisenroth_DEVTOX-GLR_Pluri_SOX17: CCTE's DevTox GLR-Pluri Assay Evaluation of SRY-box transcription factor 17 (SOX17) Protein Expression, Deisenroth Lab (AID 2284427; active means hit-call score of the fitted dose curve at least 0.9, where 1 is the maximum)
Procedure, shortened: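 Using an inducible fluorescent SOX17 reporter in human pluripotent RUES2-GLR cells, compounds (1 nM - 200 uM) were given twice over 48 h differentiation. Percent SOX17+ cells minus DMSO control came from high-content image analysis.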

[4] = tested on: SRY-box transcription factor 2 (SOX2) Protein Expression, Deisenroth Lab, SOX2 (gene 6657); assay: CCTE_Deisenroth_DEVTOX-GLR_Pluri_SOX2: CCTE's DevTox GLR-Pluri Assay Evaluation of SRY-box transcription factor 2 (SOX2) Protein Expression, Deisenroth Lab (AID 2284428)
Protocol: CCTE_Deisenroth_DEVTOX-GLR_Pluri assay is a cell-based, multiplex-readout assay that uses RUES2-GLR, a human pluripotent cell line, with measurements taken at 48 hours after chemical dosing in a 384-well microplateCCTE_Deisenroth_DEVTOX-GLR_Pluri_SOX2 is 1 of 4 assay components calculated from the CCTE_Deisenroth_DEVTOX-GLR_Pluri assay and it measures an the percentage of cells in an pluripotent state. Using a type of inducible fluorescent protein reporter, gain-of-signal activity can be used to understand changes in gene expression with fluorescent microscopy. The percentage of SOX2+ cells are determined by calculating the number of SOX2+ cells divided by the cell count. To generalize the intended target to other relatable targets, this assay component is annotated to the transcription factor intended target family, where the subfamily is SRY-related HMG-box.Data from the assay component CCTE_Deisenroth_DEVTOX-GLR_Pluri_SOX2 was analyzed as 1 assay endpoint. The endpoint is the percent change in the SOX2+ cell population relative to the 0.2% DMSO control in the CCTE_Deisenroth_DEVTOX-GLR_Pluri assay. Furthermore, this assay endpoint can be referred to as a primary readout, because this assay has produced multiple assay endpoints where this one serves as a measure of […].
as §2

[5] = tested on: Brachyury (BRA) Protein Expression, Deisenroth Lab, TBXT (gene 6862); assay: CCTE_Deisenroth_DEVTOX-GLR_Pluri_BRA: CCTE's DevTox GLR-Pluri Assay Evaluation of Brachyury (BRA) Protein Expression, Deisenroth Lab (AID 2284429; active means hit-call score of the fitted dose curve at least 0.9, where 1 is the maximum)
Protocol: as §1, with “CCTE_Deisenroth_DEVTOX-GLR_Pluri” for “CCTE_Deisenroth_DEVTOX-GLR_Endo”, “microplateCCTE_Deisenroth_DEVTOX-GLR_Pluri_BRA” for “microplateCCTE_Deisenroth_DEVTOX-GLR_Endo_BRA”, “measures an” for “measures”, “CCTE_Deisenroth_DEVTOX-GLR_Pluri_BRA” for “CCTE_Deisenroth_DEVTOX-GLR_Endo_BRA”
as §2

[6] = CCTE_Deisenroth_DEVTOX-GLR_Pluri_CellCount: Viability Assessment in CCTE's DevTox GLR-Pluri Assay Evaluation of Total Cell Counts, Deisenroth Lab (AID 2284430)
Procedure, shortened: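 RUES2-GLR human pluripotent cells, seeded 24 h, then differentiated 48 h with two chemical exposures 24 h apart; 10-point series 1 nM - 200 uM. Fixed, nuclear-stained, imaged (5 fields/well); nuclei count as % change vs 0.2% DMSO.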

[7] = CCTE_Padilla_ZF_Score.Tail: CCTE's 144 Hour Post-fertilization zebrafish Assay Score for Tail Malformation, Padilla Lab (AID 2284414)
Protocol: CCTE_Padilla_ZF_Phenotype_Score is a whole embryo, multiplexed assay using zebrafish ova exposed for 144 hours post fertilization on a 96-well plate.CCTE_Padilla_ZF_Score.Tail is one of one assay component(s) measured or calculated from the CCTE_Padilla_ZF_Phenotype_Score assay. It is designed to make measurements of zebrafish development as detected with brightfield microscopy of developing zebrafish embryos.Data from the assay component CCTE_Padilla_ZF_Score.Tail was analyzed into 1 assay endpoints. This assay endpoint, CCTE_Padilla_ZF_Score.Tail, was analyzed in the positive analysis fitting direction relative to DMSO as the negative control and baseline of activity. Using a type of viability reporter, gain-of-signal activity can be used to understand changes in developmentals as they relate to the whole embryo. To generalize the intended target to other relatable targets, this assay endpoint is annotated to the zebrafish development intended target family, where the subfamily is lower trunk morphogenesis.
Zebrafish husbandry: Wild type adult zebrafish (Danio rerio; undefined outbred stock obtained from Aquatic Research Organisms, Hampton, NH, 03842) were housed in an AAALAC-approved animal facility at 28C with a 14:10 h light: dark cycle (lights on at 08:30 h). Adult fish (2-3 females per male; density = 15-20 adults per tank) were kept in one of several 9-liter (L) flow-through colony tanks (Aquaneering Inc., San Diego, CA). All adults in a colony tank were placed in a 2 L (static) breeding tank (Aquatic Habitats, Apopka, FL) one hour prior to light onset. Typically, adults from two to three colony tanks were mated on the same day. Two hours after light onset the adults were returned to the colony tank. All embryos were gathered from each breeder tank, pooled, and placed in a 28C water bath for 2 h, followed by two washes with 0.06% bleach (v/v) in 10% Hanks' Balanced Salt Solution (13.7 mM NaCl 0.54 mM KCl, 25 uM Na2HPO4, 130 uM CaCl2 100 um MgSO4 and 420 um NaHCO3,), hereafter referred to as Hanks' solution, for 5 min in order to remove any residual bacteria or fungi. Immediately following washing, the embryos were examined, and healthy embryos were separated from dead or unfertilized eggs and moved into fresh Hanks'. Chemical exposures: Zebrafish embryos were exposed in 96-well plates. Between 6- and 8-hours post fertilization (hpf), healthy embryos (with chorions) were transferred, one embryo per well, into 96 well (0.5 mL) microtiter plates (Cell Culture-Treated, Flat-Bottom Microplate 96 well [Corning Costar, Kennebunk, ME; Cat 09-761-145]) filled with 200 uL of Hanks' solution. A random number generator was used to assign the order in which the rows of embryos were plated in 96 well plates each week. […]

[8] = CCTE_Padilla_ZF_Score.Blood_pooling: CCTE's 144 Hour Post-fertilization zebrafish Assay Score for Blood Pooling, Padilla Lab (AID 2284415)
Procedure, shortened: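 Wild-type outbred zebrafish embryos, one per well in 10% Hanks', exposed from 6–8 hpf in sealed plates at 26C on 14:10 h light:dark, rinsed at 5 dpf. Blinded stereomicroscope scoring of blood pooling at 6 dpf; gain-of-signal versus DMSO.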

[9] = CCTE_Padilla_ZF_Score.Any: CCTE's 144 Hour Post-fertilization zebrafish Assay Score for Any Mortality or Malformation, Padilla Lab (AID 2284416)
Procedure, shortened: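 Wild-type zebrafish embryos with chorions, one per well in 10% Hanks' from 6–8 hpf, dosed in sealed plates at 26 C, 14:10 h light:dark; rinsed at 5 dpf; blinded scoring at 6 dpf for death or malformation, versus DMSO.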

## NC(=O)c1ccc(N)nc1
[1]
  AC50: 68.7 µM (active)
[2]
  AC50: 30.6 µM (active)
[3]
  outcome: inactive
[4]
  AC50: 38.1 µM (active)
[5]
  AC50: 100 µM (active)
[6]
  outcome: inactive

## C=CCOC(F)(C(F)(F)F)C(F)(F)F
[7]
  outcome: inactive
[8]
  outcome: inactive
[9]
  outcome: inactive

## COC(F)(C(F)(F)C(F)(F)F)C(F)(C(F)(F)F)C(F)(F)F (stereo not drawn)
[7]
  outcome: inactive
[8]
  outcome: inactive
[9]
  outcome: inactive

## O=S(=O)(F)C(F)(F)C(F)(F)C(F)(F)C(F)(F)F
[7]
  outcome: inactive
[8]
  outcome: inactive
[9]
  outcome: inactive

## CC(F)(F)CC(F)(F)F
[7]
  outcome: inactive
[8]
  outcome: inactive
[9]
  outcome: inactive
